Screening data as filed in PubChem BioAssay.
Shown are actives, neighbours in structure and some others; about 19% of the full set was active somewhere.
Shiga inhibitor – blocks Shiga toxin action in Vero cells. AID 2315. 290,000 compounds, 9.2% hits. inhibition, % at 38.7 µM. Vero cells, Shiga toxin protein synthesis inhibition reporter; in the data active = inhibition mostly above about 28%, no sharp cut-off; inactive = mostly below about 43%
AMA1-RON2 inh – inhibitors of Plasmodium falciparum AMA1-RON2 interaction; AlphaScreen AMA1-biotinylated RON2 peptide binding; Potency, µM (titrated, usually from 58.2 µM), hits mostly inhibitors; 360,000 compounds, 0.2% hits; AID 720542; note: nearly all actives have a fitted effect of over 45% in size
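AMA1 (3D7) with his tag at 25 nM final met compounds first, then biotinylated RON2 peptide at 25 nM; detection used donor plus acceptor beads, 10 µg/mL apiece, read by AlphaScreen after 30 min at room temperature.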
Pf growth 48h – inhibits P. falciparum growth in the first generation, 48 h; P. falciparum luciferase growth in erythrocytes, 48 h; 310,000 compounds, 5.9% hits; Potency, µM (highest dose often 28.7 µM), most hits filed as inhibitors
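Here the parasites carry a stable luciferase gene and grow inside erythrocytes in Albumax-based RPMI medium with compound for one erythrocytic cycle. Activity is scored as loss of luminescent signal.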
Cycloheximide cs – counter-screen hit for Shiga toxin inhibitors, cycloheximide | AID 2314 | cell reporter, cycloheximide protein synthesis inhibition counterscreen | max response, % | 300,000 compounds, 12% hits; in the data active = max response mostly above about 13%, no sharp cut-off; inactive = mostly below about 14%; note: read at 38.3 µM for the half of the compounds with a filed dose
SARS PLP yeast – inhibitors of SARS-CoV papain-like protease in yeast | AID 485353 | S. cerevisiae expressing SARS-CoV PLpro, growth rescue | Potency, µM (top dose mostly 32.9 µM), hits mostly activators | 330,000 compounds, 0.19% hits; calls by dose curve; note: nearly all actives have a fitted effect of over 55% in size
Pf growth 96h – P. falciparum growth inhibition at 96 hours; AID 504834; 320,000 compounds, 6.9% hits; P. falciparum luciferase reporter growth, 96 h; Potency, µM (highest dose often 28.7 µM), most hits filed as inhibitors
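96 h incubation, 37 C, 5% CO2, of luciferase-reporter P. falciparum-infected RBCs (2% hematocrit, 0.05% parasitemia final) with test compounds; endpoint luminescence.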
A number is an active result; ! = a repeat was not active; [ ] = dose if it differs, or a comment. Unless noted, calls come from the whole dose curve; as a rule, active = well fitted curve in the direction sought with a large enough effect; inconclusive = small, poorly fitted or top-dose-only effect, or another doubt; inactive = no such curve, though single readings can be large; an effect the other way counts as inactive or inconclusive.

`COC(=O)c1sccc1NC(=O)c1cc2c(s1)CCCC2` gave Shiga inhibitor inactive, AMA1-RON2 inh inactive, Pf growth 48h inactive, Cycloheximide cs 13 and SARS PLP yeast inactive.
`Cc1c(Br)c([N+](=O)[O-])nn1CC(=O)Nc1c(C)n(C)n(-c2ccccc2)c1=O` gave Shiga inhibitor inactive, AMA1-RON2 inh inactive, Pf growth 48h inactive, Cycloheximide cs inactive, SARS PLP yeast inactive and Pf growth 96h 2.9µM.
`Cc1ccc2nc(-c3ccc(N4C(=O)CC(N5CCN(CCO)CC5)C4=O)cc3)sc2c1` (centres undefined) gave Shiga inhibitor 67.9, AMA1-RON2 inh inactive, Pf growth 48h inactive, Cycloheximide cs 37.3, SARS PLP yeast inactive and Pf growth 96h inactive.
For CC(=O)NC(=C(Cl)Cl)S(=O)(=O)c1ccccc1 the results were Shiga inhibitor 66, AMA1-RON2 inh inactive, Pf growth 48h inconclusive, Cycloheximide cs 36, SARS PLP yeast inactive and Pf growth 96h inconclusive.
For CCn1c(Cc2ccccc2)nnc1SCC(=O)Nc1ccc(S(N)(=O)=O)cc1 the results were Shiga inhibitor inactive, AMA1-RON2 inh inactive, Pf growth 48h inactive, Cycloheximide cs inactive and SARS PLP yeast inactive.
CC(C(=O)NC(=O)NC1CCCCC1)N1CCN(c2ccccn2)CC1 (centres undefined) was read as Shiga inhibitor inactive, AMA1-RON2 inh inactive, Pf growth 48h inactive, Cycloheximide cs inactive, SARS PLP yeast inactive and Pf growth 96h inactive.
Screening CCCc1cc(=O)[nH]c(SCC(=O)Nc2ccc(Br)cc2Br)n1 returned Shiga inhibitor inactive, AMA1-RON2 inh inactive, Pf growth 48h inactive, Cycloheximide cs inactive, SARS PLP yeast inactive and Pf growth 96h inactive.
`COc1ccc(C=CC(=O)c2ccc([N+](=O)[O-])cc2)cc1` gave AMA1-RON2 inh inactive.
CCN(CC)c1ccc(SS(=O)(=O)O)cc1 was read as Shiga inhibitor inactive, AMA1-RON2 inh inactive, Pf growth 48h 13µM, Cycloheximide cs inactive, SARS PLP yeast inactive and Pf growth 96h 10µM!.
CCCCN1C(=O)c2ccc(C(=O)Nc3cccc(C)c3C)cc2C1=O was read as Shiga inhibitor inactive, AMA1-RON2 inh inactive, Cycloheximide cs inactive, SARS PLP yeast inactive and Pf growth 96h inactive.
For Cc1cc(C(=O)CSc2nnc(-c3ccccc3F)o2)c(C)n1Cc1cccs1 the results were Shiga inhibitor inactive, AMA1-RON2 inh inactive, Pf growth 48h inactive, Cycloheximide cs 18.7, SARS PLP yeast inconclusive and Pf growth 96h inactive.
`COc1cc(S(=O)(=O)NCc2ccccn2)c(OC)cc1Cl` gave Shiga inhibitor inactive, AMA1-RON2 inh inactive, Pf growth 48h inactive, Cycloheximide cs inactive, SARS PLP yeast inactive and Pf growth 96h 9.28µM.
CN(CC(=O)Nc1ccc(Cl)c(C(F)(F)F)c1)C(=O)c1ccc2c(c1)OCCO2 was read as AMA1-RON2 inh inactive, Pf growth 48h inactive, SARS PLP yeast inactive and Pf growth 96h inactive.
Screening O=C1c2ccccc2C(=O)N1CCCCON1C(=O)c2ccccc2C1=O returned Shiga inhibitor inactive, AMA1-RON2 inh inactive, Pf growth 48h inactive, Cycloheximide cs inactive, SARS PLP yeast inactive and Pf growth 96h inactive.
Screening CN(Cc1cnn(C)c1)Cc1nc(-c2ccc(Cl)cc2)no1 returned Shiga inhibitor inactive, AMA1-RON2 inh inactive, Pf growth 48h inactive, Cycloheximide cs 16, SARS PLP yeast inactive and Pf growth 96h 9.3µM.
CC(Sc1nnc(COc2ccc(Cl)cc2)o1)C(=O)Nc1ccc(N2CCOCC2)cc1 (centres undefined) was read as AMA1-RON2 inh inactive, Pf growth 48h inactive, SARS PLP yeast inactive and Pf growth 96h inactive.
`COC(=O)c1c(NC(=O)c2nc3ncccn3n2)sc(C(=O)N(C)C)c1C` gave Shiga inhibitor inactive, Pf growth 48h inactive, Cycloheximide cs inactive, SARS PLP yeast inactive and Pf growth 96h inactive.
For COc1cccc(CN2CCC(C(=O)N3CCN(Cc4ccc5c(c4)OCO5)CC3)CC2)c1OC the results were Shiga inhibitor inactive, AMA1-RON2 inh inactive, Pf growth 48h inactive, Cycloheximide cs inactive, SARS PLP yeast inactive and Pf growth 96h inactive.
Screening CC(c1ccccc1)C1CC(=O)N(c2ccccc2)C1=O (centres undefined) returned Shiga inhibitor inactive, AMA1-RON2 inh inactive, Pf growth 48h inactive, Cycloheximide cs inactive and Pf growth 96h inconclusive.
For CCOc1ccc(S(=O)(=O)NCCC(=O)NCC(c2ccc(OC)cc2)N2CCCCC2)cc1 (centres undefined) the results were AMA1-RON2 inh inactive, Pf growth 48h inconclusive, SARS PLP yeast inactive and Pf growth 96h inconclusive.
CC(C)(CO)NC(=O)c1ccc2nc(Cc3cccc(Cl)c3)oc2c1 was read as Shiga inhibitor 26, AMA1-RON2 inh inactive, Pf growth 48h inactive, Cycloheximide cs 26, SARS PLP yeast inactive and Pf growth 96h inactive.
O=C(NCc1cc2ccccc2[nH]1)C1CCC(=O)N(CCCN2CCCC2=O)C1 (centres undefined) was read as Shiga inhibitor inactive, AMA1-RON2 inh inactive, Pf growth 48h inactive, Cycloheximide cs inactive, SARS PLP yeast inactive and Pf growth 96h 10.4µM.
For O=C(CN1C(=O)C2C3C=CC(C3)C2C1=O)NCCc1ccccc1 (centres undefined) the results were Shiga inhibitor inactive, AMA1-RON2 inh inactive, Pf growth 48h inactive, Cycloheximide cs 14.6, SARS PLP yeast inactive and Pf growth 96h inactive.
`CC(=O)Oc1ccc(N2C(=O)[C@@H]3[C@H](C2=O)[C@H]2c4ccccc4C=NN2[C@@H]3C(C)=O)cc1` gave Shiga inhibitor inactive, AMA1-RON2 inh inactive, Pf growth 48h inactive, Cycloheximide cs inactive, SARS PLP yeast inactive and Pf growth 96h inactive.
For COc1ccccc1N1CCN(C(=O)CSc2ccc3c(C)cc(C)nc3n2)CC1 the results were Shiga inhibitor inactive, AMA1-RON2 inh inactive, Pf growth 48h 10µM, Cycloheximide cs inactive, SARS PLP yeast inactive and Pf growth 96h inactive.
For CC(=O)Nc1ccc(NC(=O)C(C)OC(=O)C2(c3ccccc3F)CCCC2)cc1 (centres undefined) the results were AMA1-RON2 inh inactive, Pf growth 48h 8.28µM, SARS PLP yeast inactive and Pf growth 96h 11.7µM.
`COc1ccc(-c2ccc3oc(-c4ccsc4)cc3c2)cc1` gave AMA1-RON2 inh inactive.
CC(NC(=O)Cc1ccc(S(=O)(=O)N2CCOCC2)s1)c1ccc(Br)cc1 (centres undefined) was read as AMA1-RON2 inh inactive[11.6 µM].
